# Source: publication PMC11062922 (Nature Chemical Biology, 2023)
# Where two headings read alike, the source gives them in different places.
# What was measured:
# Set-up in all cases: species or system human, MV4-11 + K-562 + COLO205 + SK-N-BE2 + OVCAR-8
# CSK = settings: read-out: apparent Kd, n = 1
# EPHA1 = settings: read-out: apparent Kd, n = 1
# FLT3 = settings: read-out: apparent Kd, n = 1
# FRK = settings: read-out: apparent Kd, compound concentrations: 100 nM and 1000 nM (sheet 'Samples'), n = 1
# GSK3A = settings: read-out: apparent Kd, n = 1
# GSK3B = settings: read-out: apparent Kd, n = 1
# LYN = settings: read-out: apparent Kd, compound concentrations: 100 nM and 1000 nM (sheet 'Samples'), n = 1
# SRC = settings: read-out: apparent Kd, compound concentrations: 100 nM and 1000 nM (sheet 'Samples'), n = 1
# ZAK = settings: read-out: apparent Kd, n = 1
# DYRK1A = settings: read-out: apparent Kd; compound concentrations:100 nM and 1000 nM (sheet 'Samples'); n = 1
# EGFR = settings: read-out: apparent Kd, compound concentrations: 100 nM and 1000 nM (sheet 'Samples'), n = 1
# ACVR1 = settings: read-out: apparent Kd, n = 1
# SIK2 = settings: read-out: apparent Kd, n = 1
# DDR1 = settings: read-out: apparent Kd, n = 1
# ACAD11 = settings: read-out: apparent Kd, n = 1
# ACVR1B = settings: read-out: apparent Kd, n = 1
# TGFBR1 = settings: read-out: apparent Kd; compound concentrations:100 nM and 1000 nM (sheet 'Samples'); n = 1
# AKT1 = settings: read-out: apparent Kd; compound concentrations:100 nM and 1000 nM (sheet 'Samples'); n = 1
# AKT2 = settings: read-out: apparent Kd, n = 1
# RIOK2 = settings: read-out: apparent Kd; compound concentrations:100 nM and 1000 nM (sheet 'Samples'); n = 1
# [1] = compound concentrations:100 nM and 1000 nM (sheet 'Samples')
smiles,measurement,setting,value
CN(C)Cc1ccc(-c2ccc3c(Nc4ccc(Oc5ccccn5)cc4)ccnc3c2)o1 [GW567148X],potency estimated from few doses,"CSK; compound concentrations: 100 nM and 1000 nM (sheet 'Samples'), CATDS: 1.6993908707239901E-2",1.76 µM
same,potency estimated from few doses,"EPHA1; compound concentrations: 100 nM and 1000 nM (sheet 'Samples'), CATDS: 2.4503846064608301E-2",0.577 µM
same,potency estimated from few doses,"FLT3; compound concentrations: 100 nM and 1000 nM (sheet 'Samples'), CATDS: 2.7806184989220401E-2",0.433 µM
same,potency estimated from few doses,FRK; CATDS: 2.1087873700944799E-2,0.85 µM
same,potency estimated from few doses,"GSK3A; compound concentrations: 100 nM and 1000 nM (sheet 'Samples'), CATDS: 2.2236241466677201E-2",0.736 µM
same,potency estimated from few doses,"GSK3B; compound concentrations: 100 nM and 1000 nM (sheet 'Samples'), CATDS: 1.84231194054994E-2",1.3 µM
same,potency estimated from few doses,LYN; CATDS: 2.6094910864106001E-2,0.499 µM
same,potency estimated from few doses,SRC; CATDS: 3.3500581656618303E-2,0.297 µM
c1ccc(Oc2ccc(Nc3ccnc4cc(-c5ccc(CN6CCCCC6)o5)ccc34)cc2)nc1 [GW567143X],potency estimated from few doses,"EPHA1; compound concentrations: 100 nM and 1000 nM (sheet 'Samples'), CATDS: 6.2167566437911E-2",0.315 µM
same,potency estimated from few doses,"FLT3; compound concentrations: 100 nM and 1000 nM (sheet 'Samples'), CATDS: 0.15169843184363399",0.0609 µM
same,potency estimated from few doses,FRK; CATDS: 3.9738345055864897E-2,1.1 µM
same,potency estimated from few doses,LYN; CATDS: 4.1336056970238899E-2,0.956 µM
same,potency estimated from few doses,SRC; CATDS: 5.3011588623511699E-2,0.464 µM
same,potency estimated from few doses,"ZAK; compound concentrations: 100 nM and 1000 nM (sheet 'Samples'), CATDS: 3.3669776805855603E-2",2.21 µM
CC(=O)c1c(-c2ccncc2)[nH]c(-c2ccncc2)c1C [GW493036X],potency estimated from few doses,DYRK1A,0.0537 µM
same,potency estimated from few doses,GSK3A; [1],0.4 µM
same,potency estimated from few doses,GSK3B; [1],0.535 µM
CC(=O)N1CCN(c2ccc(Nc3nccc(-c4sc(C(C)C)nc4-c4cccc(NS(=O)(=O)c5ccccc5)c4)n3)cn2)CC1 [GSK1645872A],potency estimated from few doses,EGFR; CATDS: 3.0506753540730399E-2,0.71 µM
same,potency estimated from few doses,"ZAK; compound concentrations: 100 nM and 1000 nM (sheet 'Samples'), CATDS: 2.8355440499728699E-2",0.855 µM
COc1cccc(-c2c[nH]c3c(N/N=C/c4ccncc4)ncnc23)c1 [GW814408X],potency estimated from few doses,ACVR1; [1],1.37 µM
same,potency estimated from few doses,GSK3A; [1],0.133 µM
same,potency estimated from few doses,GSK3B; [1],0.112 µM
same,potency estimated from few doses,SIK2; [1],1.18 µM
same,potency estimated from few doses,ZAK; [1],1.54 µM
CN1CCN(Cc2cccc(-c3ccc4c(Nc5ccc(Oc6ccccc6)cc5)ccnc4c3)c2)CC1 [GW578342X],potency estimated from few doses,SRC; CATDS: 9.2821429290207799E-2,0.825 µM
CS(=O)(=O)Cc1ccc(Nc2nccc(-c3c(-c4cccc(NC(=O)c5c(F)cccc5F)c4)nn4ccccc34)n2)cc1 [GSK323543A],potency estimated from few doses,"DDR1; compound concentrations: 100 nM and 1000 nM (sheet 'Samples'), CATDS: 5.7176748718511097E-2",1.93 µM
same,potency estimated from few doses,EGFR; CATDS: 5.5544990287731598E-2,2.13 µM
same,potency estimated from few doses,LYN; CATDS: 6.3006631754301101E-2,1.44 µM
COc1cc2ncn(-c3cc(OCc4ccncc4)c(C(N)=O)s3)c2cc1OC [GSK336313A],potency estimated from few doses,ACAD11; [1],1.4 µM
COc1cc2ncn(-c3cc(OCCCc4ccccc4)c(C(N)=O)s3)c2cc1OC [GSK205189A],potency estimated from few doses,GSK3A; [1],0.575 µM
same,potency estimated from few doses,GSK3B; [1],1.11 µM
Fc1cc(Cl)ccc1Nc1ccnc2cc(-c3ccc(CN4CCOCC4)o3)ccc12 [GW560109X],potency estimated from few doses,"EPHA1; compound concentrations: 100 nM and 1000 nM (sheet 'Samples'), CATDS: 7.1072488518175297E-2",0.699 µM
same,potency estimated from few doses,"SIK2; compound concentrations: 100 nM and 1000 nM (sheet 'Samples'), CATDS: 7.4326552669870996E-2",0.63 µM
CNc1nccc(-c2c(-c3ccc(F)cc3)ncn2C2CCN(C)CC2)n1 [SB-222903],potency estimated from few doses,DDR1; [1],0.348 µM
CN1CCN(c2ccc(Nc3nc(N)c(C(=O)c4ccc5c(c4)OCCO5)s3)cc2)CC1 [RO0505124-000],potency estimated from few doses,"ACAD11; compound concentrations: 100 nM and 1000 nM (sheet 'Samples'), CATDS: 0.36798074276012699",0.137 µM
Fc1ccc(-c2c(-c3ccncc3)[nH]c3nccnc23)cc1 [RO1155697-000],potency estimated from few doses,ACAD11; [1],1.3 µM
same,potency estimated from few doses,ACVR1B; [1],0.711 µM
same,potency estimated from few doses,DDR1; [1],1.01 µM
same,potency estimated from few doses,TGFBR1,1.95 µM
COc1cc2ncn(-c3cc(OCc4cccs4)c(C(N)=O)s3)c2cc1OC [GSK312948A],potency estimated from few doses,ACAD11; [1],0.766 µM
Nc1nc(N)c2nc(-c3ccccc3)[nH]c2n1 [SKF-12778],potency estimated from few doses,ACAD11; [1],1.29 µM
same,potency estimated from few doses,AKT1,1.48 µM
same,potency estimated from few doses,AKT2; [1],1.57 µM
same,potency estimated from few doses,FLT3; [1],1.07 µM
same,potency estimated from few doses,RIOK2,1.62 µM
Cc1ccc(O)cc1Nc1ccnc2ccc(C(C)(C)C)cc12 [GW856805X],potency estimated from few doses,"EPHA1; compound concentrations: 100 nM and 1000 nM (sheet 'Samples'), CATDS: 0.48562635988047498",0.00103 µM
same,potency estimated from few doses,FRK; CATDS: 5.5452484233419301E-2,0.0442 µM
CN1CCc2ccc(Nc3nccc(-c4c(-c5cccc(NC(=O)c6c(F)cccc6F)c5)nc5ccccn45)n3)cc2C1.Cl [GSK1010829B],potency estimated from few doses,"CSK; compound concentrations: 100 nM and 1000 nM (sheet 'Samples'), CATDS: 3.4286589805654001E-2",1.38 µM
same,potency estimated from few doses,"DDR1; compound concentrations: 100 nM and 1000 nM (sheet 'Samples'), CATDS: 3.8396909039531198E-2",1.01 µM
same,potency estimated from few doses,EGFR; CATDS: 3.29518195590447E-2,1.57 µM
same,potency estimated from few doses,FRK; CATDS: 4.3093308654231798E-2,0.77 µM
same,potency estimated from few doses,LYN; CATDS: 6.0028262979631E-2,0.403 µM
same,potency estimated from few doses,SRC; CATDS: 5.29363400907749E-2,0.505 µM
CS(=O)(=O)c1ccc(-c2cnc(N)c(C(=O)Nc3ccccc3)n2)cc1 [VE-821],potency estimated from few doses,"ACAD11; compound concentrations: 100 nM and 1000 nM (sheet 'Samples'), CATDS: 0.28747433490732499",0.334 µM
same,potency estimated from few doses,"ACVR1; compound concentrations: 100 nM and 1000 nM (sheet 'Samples'), CATDS: 0.23402364017956601",0.475 µM
Cn1cc(-c2ccc3c(c2)CCN3C(=O)Cc2cc(F)cc(C(F)(F)F)c2)c2c(N)ncnc21 [GSK2635225A],potency estimated from few doses,"AKT2; compound concentrations: 100 nM and 1000 nM (sheet 'Samples'), CATDS: 0.123001791308401",1.85 µM
Cl.Cn1c(=O)c(Cc2ccc(F)cc2F)cc2cnc(NC3CCOCC3)nc21 [RO3308757-001],potency estimated from few doses,GSK3A; [1],0.484 µM
same,potency estimated from few doses,GSK3B; [1],0.745 µM
same,potency estimated from few doses,SIK2; [1],0.812 µM
CC(C)c1nc(-c2ccc(F)c(NS(=O)(=O)c3c(F)cccc3F)c2)c(-c2ccnc(Nc3ccc(N4CCOCC4)nc3)n2)s1 [GSK1804250A],potency estimated from few doses,CSK; [1],0.442 µM
same,potency estimated from few doses,EPHA1; [1],0.548 µM
same,potency estimated from few doses,ZAK; [1],1.41 µM
CC(C)c1nc(-c2cccc(NS(=O)(=O)c3c(F)cccc3F)c2)c(-c2ccnc(Nc3ccc(N4CCOCC4)nc3)n2)s1.Cl [GSK1723980B],potency estimated from few doses,"ACVR1B; compound concentrations: 100 nM and 1000 nM (sheet 'Samples'), CATDS: 1.87484218332362E-2",0.614 µM
same,potency estimated from few doses,"CSK; compound concentrations: 100 nM and 1000 nM (sheet 'Samples'), CATDS: 4.9145326105273501E-2",0.0816 µM
same,potency estimated from few doses,EGFR; CATDS: 1.4688482058743299E-2,1.66 µM
same,potency estimated from few doses,"EPHA1; compound concentrations: 100 nM and 1000 nM (sheet 'Samples'), CATDS: 2.59841988169222E-2",0.261 µM
same,potency estimated from few doses,FRK; CATDS: 1.9563018152501301E-2,0.538 µM
same,potency estimated from few doses,LYN; CATDS: 2.8217143003072001E-2,0.219 µM
same,potency estimated from few doses,"SIK2; compound concentrations: 100 nM and 1000 nM (sheet 'Samples'), CATDS: 1.4802843404643599E-2",1.59 µM
same,potency estimated from few doses,SRC; CATDS: 2.25730576079274E-2,0.364 µM
same,potency estimated from few doses,"ZAK; compound concentrations: 100 nM and 1000 nM (sheet 'Samples'), CATDS: 1.6677685613390399E-2",0.926 µM
CC(C)c1nc(-c2cccc(NS(=O)(=O)c3c(F)cccc3F)c2F)c(-c2ccnc(Nc3ccc(N4CCOCC4)nc3)n2)s1 [GSK2008607A],potency estimated from few doses,"CSK; compound concentrations: 100 nM and 1000 nM (sheet 'Samples'), CATDS: 4.1008032947333198E-2",0.262 µM
same,potency estimated from few doses,"EPHA1; compound concentrations: 100 nM and 1000 nM (sheet 'Samples'), CATDS: 2.5663443213215401E-2",0.679 µM
same,potency estimated from few doses,LYN; CATDS: 2.5134529621639101E-2,0.715 µM
